# Rows were chosen to be rich in hits. Some 18% of all compounds tested hit in one or more screens of this group.
# IL-1B inflam inh = blocks inflammasome-driven IL-1 beta release; activity change, % at 57.5 µM; THP-1 LPS/ATP IL-1B secretion, AlphaLISA, 16 h; active compounds read low; 360,000 compounds, 4.7% hits; in the data active = activity change below about -50%; inconclusive = mostly about -30% to -49%
#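 THP-1 cells pretreated 1 hr with compounds (up to 57.5 uM final), then stimulated with LPS (250 ng/mL final) plus ATP (1.25 mM final); secreted IL-1B measured by AlphaLISA after 16 hr, decreased signal indicating inhibition.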
# VP16 counter = counter-screen for ROR gamma inhibitors: Gal4-VP16 reporter. Drosophila S2 Gal4-VP16 UAS-luciferase, luminescence, 20 h. Potency, µM (top dose mostly 53.6 µM), for inactives: at the top dose activity, negative = inhibition, most hits filed as inhibitors. 310,000 compounds, 3.5% hits. AID 2546;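 note: Gal4-VP16 expression switched on by copper sulfate through the metallothionein promoter; potency is the fitted concentration of half-maximal effect; nearly all actives have a fitted effect of over 50% in size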
# RORgamma inh = blocks mouse ROR gamma transcriptional activity. 310,000 compounds, 5.4% hits. P51450. AID 2551. Drosophila S2 Gal4-RORgamma UAS-luciferase reporter, 20 h. Potency, µM (doses to about 53.6 µM), for inactives: at the highest dose activity change, negative = inhibition, hits mostly inhibitors; note: potency is the fitted concentration of half-maximal effect; nearly all actives have a fitted effect of over 60% in size
# Target sequence (P51450 whole entry, looked up, the tested form may be a part): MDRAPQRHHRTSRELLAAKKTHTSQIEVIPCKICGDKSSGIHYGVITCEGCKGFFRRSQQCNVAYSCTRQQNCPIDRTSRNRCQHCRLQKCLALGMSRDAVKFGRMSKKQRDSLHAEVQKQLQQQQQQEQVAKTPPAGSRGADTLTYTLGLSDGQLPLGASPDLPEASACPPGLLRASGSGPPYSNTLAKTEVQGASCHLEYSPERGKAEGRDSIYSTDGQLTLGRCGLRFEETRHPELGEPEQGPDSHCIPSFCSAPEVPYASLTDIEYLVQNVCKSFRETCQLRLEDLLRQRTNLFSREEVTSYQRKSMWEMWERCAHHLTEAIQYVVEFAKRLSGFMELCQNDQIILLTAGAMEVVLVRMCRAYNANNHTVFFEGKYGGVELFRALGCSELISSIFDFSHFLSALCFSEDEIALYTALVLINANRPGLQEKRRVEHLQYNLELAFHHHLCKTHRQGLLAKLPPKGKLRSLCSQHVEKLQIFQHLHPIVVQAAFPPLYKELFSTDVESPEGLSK
#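 A Gal4/UAS one-hybrid system in insect cells: metallothionein-promoter Gal4–ROR gamma fusion plus Photinus luciferase reporter. Copper sulfate 700 uM final, 20 hr ambient incubation, luminescent detection after 10 min with reagent.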
# LDHA inh = blocks human lactate dehydrogenase A | P00338 | purified LDHA, NADH/diaphorase-resazurin fluorescence; active compounds read low | activity change, % (values are at about 110 or 230 µM) | 480,000 compounds, 0.15% hits | AID 1347041; in the data active = activity change below about -30%; inconclusive = mostly about -25% to -30%;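 note: plate controls were DMSO wells for no effect and wells without enzyme for full effect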
#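 Enzyme activity of human lactate dehydrogenase 5 (2 nM; 0.06 mM NADH, 0.2 mM pyruvate, 5 min, RT) is measured via a resazurin/diaphorase fluorescence readout of residual NADH.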
# TDP1 cell CPT = growth inhibition of DT40 Tdp1-/-;hTDP1 cells with camptothecin (screen for TDP1 inhibitors) | chicken DT40 Tdp1-/-;hTDP1 cells + 20 nM CPT, ATP luminescence, 48 h | Potency, µM (titrated, usually from 46.2 µM), inactives show top-dose activity change, negative = growth inhibition, hits mostly inhibitors | 420,000 compounds, 12% hits | AID 686979; note: potency is the fitted concentration of half-maximal effect; nearly all actives have a fitted effect of over 55% in size
#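 Chicken DT40 Tdp1-/- cells complemented with human TDP1, 400 cells/well, exposed to compounds plus 20 nM camptothecin for at least 48 h at 37 C; viability read as ATP content by CellTiter-Glo luminescence.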
# DT40 TDP1 no CPT = qHTS for Inhibitors of human tyrosyl-DNA phosphodiesterase 1 (TDP1): qHTS in cells in absence of CPT; DT40 Tdp1-/- hTDP1 cells, no CPT, ATP luminescence, 48 h; Potency, µM (doses to about 46.2 µM), for the others: at the top dose activity change, negative = growth inhibition, usual class: inhibitors; 420,000 compounds, 15% hits; AID 686978, 2013; note: potency is the fitted concentration of half-maximal effect; nearly all actives have a fitted effect of over 55% in size
#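 DT40 Tdp1-/-;hTDP1 cells, no CPT (DMSO vehicle only), 400 cells/well; compounds pin-transferred; ≥48 hr, 37 °C; CellTiter-Glo 30 min RT dark, luminescence read.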
# Numbers without * were called inactive; ? = inconclusive; nt = not tested or not shown; ! = a repeat was not active; [ ] = remark or other dose. Unless noted, calls come from the whole dose curve; as a rule, active = well fitted curve in the direction sought with a large enough effect; inconclusive = small, poorly fitted or top-dose-only effect, or another doubt; inactive = no such curve, though single readings can be large; an effect the other way counts as inactive or inconclusive. Unless noted, % is set by controls: 0 for no effect and ±100 for the full control effect.
SMILES,IL-1B inflam inh,VP16 counter,RORgamma inh,LDHA inh,TDP1 cell CPT,DT40 TDP1 no CPT
CCN1CCN(c2cc3c(cc2F)c(=O)c(S(=O)(=O)c2ccccc2)cn3C)CC1,56,-6%,-28%,0,-4%,4%
c1ccc(N2CCN(c3ccccc3)C2c2cccnc2)cc1,-21,29%,6%,4,?,?
CC(C)(C)[C@@H]1C=C(C(=O)Nc2ccccc2)O[C@H](OCc2ccc(CO)cc2)C1,?,-29%,-32%,-4,23µM*,21µM*
CN(Cc1cn(C)nc1-c1ccc(Oc2ccccc2)cc1)Cc1cnc2ccccn12,-5,?,10µM*,-3,?,21µM*
CCCn1c(C)cc(C(=O)COc2ccc(-c3nnco3)cc2)c1C,nt,?,5%,0,4.6µM*,7.3µM*
COC(=O)c1cn(NC(=O)c2cc([N+](=O)[O-])ccc2F)c(=O)c2ccccc12,-93*,4%,-41%,-5,3.3µM*,4.6µM*
COCCn1c(-c2ccc(Cl)cc2)n[nH]c1=S,nt,nt,nt,-4,nt,nt
COc1ccc(C2/C(=C(\O)c3ccccc3)C(=O)C(=O)N2c2ccc(NC(C)=O)cc2)cc1 (stereo not drawn),nt,nt,nt,2,nt,nt
CCNC(=O)COc1ccc(F)cc1C(=O)c1cnn(-c2ccccc2)c1,?,-12%,34%,-1,?,?
COc1cc(-c2nc3c(c(=O)[nH]c(=O)n3Cc3ccccc3)n2C)ccc1OCc1ccccc1,nt,nt,nt,4,nt,nt
O=C(NCc1ccncc1)c1cc(-c2ccccc2Cl)nc2ccccc12,nt,nt,nt,0,nt,nt
COc1ccccc1S(=O)(=O)N(C)C[C@@H]1Oc2ncc(-c3ccc(C)cc3)cc2C(=O)N([C@H](C)CO)C[C@@H]1C,-13,nt,nt,-8,?,16µM*
COc1cc(/C=C/C(=O)c2ccc(C(=O)O)s2)cc(OC)c1O,nt,nt,nt,78,nt,nt
O=C(Nc1ccc(C(=O)O)cc1)Nc1cccc([N+](=O)[O-])c1,24,-3%,1%,-10,-8%,-18%
COc1ccc(CCNc2nc(-c3sc(N)nc3C)cs2)cc1OC,0,4%,9%,9,?,16µM*
CCOC(=O)c1c(C)oc2ccc(N(C(=O)c3ccncc3)S(=O)(=O)c3ccc(F)cc3C)cc12,nt,nt,nt,2,?,23µM*
N#Cc1cc2ccccc2nc1SCC(=O)Nc1ccc(S(=O)(=O)N2CCCC2)cc1,2,-4%,5%,0,21µM*,18µM*
CCOC(=O)[C@]12CCC=C1N(Cc1cccc3ccccc13)C(=O)[C@H](CC(=O)NCc1cccs1)C2,-69*,nt,nt,1,?,?
COc1cc2c(cc1OC)C(c1ccccc1C(F)(F)F)CC(=O)N2 (stereo not drawn),-53*,7%,?,0,-3%,?
CSc1cccc(NC(=O)C2CCCN(c3ncnc4c3nc3n4CCCCC3)C2)c1 (stereo not drawn),7,8%,29%,0,?,15µM*
COc1ccc(NC(=O)Cn2c(=O)c(CNc3ccccc3)cc3cc(OC)c(OC)cc32)cc1,nt,nt,nt,16,nt,nt
COc1ccc(OCCN2CCOCC2)cc1,16,nt,nt,-22,6%,5%
N#Cc1ccccc1S(=O)(=O)N1CCN(C(=O)c2ccc(Cn3nnc4ccccc43)cc2)CC1,nt,nt,nt,3,nt,nt
Cc1cccc(C)c1OCC(=O)Nc1ccc(C(=O)Nc2ccccc2C(=O)O)cc1,nt,nt,nt,4,nt,nt
CN(CCS(=O)(=O)c1ccccc1)Cc1ccccc1,nt,nt,nt,-4,nt,nt
SMILES,IL-1B inflam inh,VP16 counter,RORgamma inh,LDHA inh,TDP1 cell CPT,DT40 TDP1 no CPT
COc1ccccc1CNC(=O)c1cc(-c2ccc(F)cc2OC)n[nH]1,-51*,nt,nt,-7,-22%,?
C[C@@H]1CCCCO[C@H](CN(C)C(=O)Nc2ccc3c(c2)OCO3)[C@@H](C)CN([C@H](C)CO)C(=O)c2cc(NS(=O)(=O)c3ccc(F)cc3)ccc2O1,-29,nt,nt,1,?,21µM*
CCN1CCN(C(=O)CCCn2nc(C)c3c(C)n(-c4ccc(C)cc4)nc3c2=O)CC1,nt,nt,nt,-2,nt,nt
CCCNc1ccc(-c2nc(-c3ccncc3)no2)cc1[N+](=O)[O-],nt,nt,nt,-13,-17%,-5%
COc1ccc(NC(=O)COC(=O)CCCC2=NS(=O)(=O)c3ccccc3N2)cc1Cl,-17,0%,0%,-7,2%,25%
CN(c1ccc(F)cc1)S(=O)(=O)c1ccc(Cl)c(C(=O)NCC(c2ccco2)N2CCCCC2)c1 (stereo not drawn),-19,nt,nt,-4,2.3µM*,2.3µM*
O=C(N/N=C/c1ccccc1O)C(=O)Nc1ccccn1,68,10µM*,1.4µM*,2,13µM*,15µM*
Cc1csc2c(N3CCN(C(=O)Nc4ccccc4)CC3)ncnc12,?,-20%,?,-5,9.2µM*,16µM*
O=C1CC(c2cc3c(cc2Br)OCO3)c2cc3c(cc2N1)OCCO3 (stereo not drawn),nt,nt,nt,2,nt,nt
CCNc1oc(/C=C/c2ccc(OC)c(OC)c2)nc1C#N,nt,nt,nt,2,nt,nt
CC(C)OC(=O)/C=C1\C[C@@H](c2ccccc2C(F)(F)F)O[C@@H](c2ccccc2C(F)(F)F)O1,29,nt,nt,-3,?,21µM*
CCOC(=O)N1CCC(NC(=O)CSCc2nc(-c3ccc(OCC)cc3)oc2C)CC1,-29,-4%,4%,-5,?,?
CCC(=O)NC(c1ccco1)c1cc(Br)c2cccnc2c1O (stereo not drawn),nt,nt,nt,-4,nt,nt
COC(=O)CSc1nc(C)cc(Oc2ccccc2)n1,10,0%,10%,-2,0%,-17%
COc1ccc(CNC(=O)C(c2ccco2)N(Cc2cccs2)C(=O)Cc2cccs2)cc1 (stereo not drawn),-52*,-8%,21%,2,?,?
COc1cccc(CNC(=O)c2ccc(NC(=O)N3CC(C)Sc4ccccc43)cc2)c1 (stereo not drawn),nt,nt,nt,3,18µM*,15µM*
O=C(Cc1ccc(S(=O)(=O)N2CCOCC2)s1)Nc1ccccc1N1CCOCC1,25,0%,11%,-9,?,12µM*
O=C(Nc1ccc(F)cc1)c1ccc2c(=O)n3c(nc2c1)CCCCC3,-14,?,33%,-8,?,16µM*
